Assay results reported in PubChem BioAssay AID1159580 (chemical genetic matrix, 2015).
The campaign covered roughly 5,500 compounds. About 2,000 (36%) were called active. Inconclusive results (about 18%) are left out. Cut-off read from the data, not from the text of the source: active = normalized growth mostly below about 0.91 (no sharp cut-off); inconclusive = no clear call, values can overlap the other calls; inactive = mostly above about 0.92. Some of the results follow.

Assay: chemical genetic growth profiling, strain panel (AID 1159580);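 note: tested at 20 µM; growth read once vehicle control cultures reached saturation at 30 °C; 1 = growth at the plate median or of vehicle wells; lower values mean less growth of the strain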
Conditions: S. cerevisiae deletion strains, growth OD

Measured: normalized growth

COc1ccc(-c2cc(=O)c3c(OC)c(OC)c(OC)cc3o2)cc1OC
inactive: locus YHR030C, strain SLT2, active compounds read low 1.03 | locus YHR079C, strain IRE1, active compounds read low 1.02 | locus YJL095W, strain BCK1, active compounds read low 0.974 | locus YJR066W, strain TOR1, active compounds read low 0.99 | locus YLR113W, strain HOG1, active compounds read low 0.968 | locus YNL183C, strain NPR1, active compounds read low 0.936 | locus YOR231W, strain MKK1, active compounds read low 1.02 | locus YPL256C, strain CLN2, active compounds read low 1
